The list is not random: actives were taken first. Their share in the collection is about 19%.
DT40 TDP1 CPT: DT40-hTDP1 cell growth loss with CPT. hit rate 12% among 420,000. Potency, µM (doses to about 46.2 µM), without a hit: at the top dose activity change, negative = growth inhibition, actives largely listed as inhibitors. chicken DT40 Tdp1-/-;hTDP1 cells + 20 nM CPT, ATP luminescence, 48 h; further: potency means the concentration at half of the fitted maximal effect; on the % scale 0 is the no-effect control and ±100 the full control effect; nearly all actives have a fitted effect of over 55% in size
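Chicken DT40 Tdp1-/- cells complemented with human TDP1, 400 cells/well, exposed to compounds plus 20 nM camptothecin for at least 48 h at 37 C; viability read as ATP content by CellTiter-Glo luminescence.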
MCF10A rereplic: DNA re-replication induction in MCF 10a cells. MCF 10A DNA re-replication, Hoechst nuclear intensity, 48 h. Potency, µM (doses to about 46.1 µM), for the others: at the highest dose activity, positive = re-replication, actives largely listed as activators. hit rate 2.9% among 350,000. AID 624296; further: potency means the concentration at half of the fitted maximal effect; % of control where 0% means no effect; nearly all actives have a fitted effect of over 50% in size
IL1B secr inh: inflammasome signaling inhibition, IL-1 beta readout | AID 743279 | THP-1 LPS/ATP IL-1B secretion, AlphaLISA, 16 h; hits give low values | activity change, % at 57.5 µM | hit rate 4.7% among 360,000; in the data active means activity change below about -50%; inconclusive means mostly about -30% to -49%; further: on the % scale 0 is the no-effect control and ±100 the full control effect
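THP-1 cells pretreated 1 hr with compounds (up to 57.5 uM final), then stimulated with LPS (250 ng/mL final) plus ATP (1.25 mM final); secreted IL-1B measured by AlphaLISA after 16 hr, decreased signal indicating inhibition.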
DT40 TDP1 no CPT: qHTS for Inhibitors of human tyrosyl-DNA phosphodiesterase 1 (TDP1): qHTS in cells in absence of CPT; DT40 Tdp1-/- hTDP1 cells, no CPT, ATP luminescence, 48 h; hit rate 15% among 420,000; Potency, µM (top dose mostly 46.2 µM), inactives show top-dose activity change, negative = growth inhibition, actives largely listed as inhibitors; further: potency means the concentration at half of the fitted maximal effect; on the % scale 0 is the no-effect control and ±100 the full control effect; nearly all actives have a fitted effect of over 55% in size
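Cells were dispensed at 400 per well, compounds added by pin tool, plates incubated ≥48 hr at 37 °C, then CellTiter-Glo added for 30 min at room temperature before luminescence reading. Line: DT40 Tdp1-/- complemented with hTDP1; camptothecin omitted.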
Chronic BCR inh: blocks chronic active B-cell receptor signaling; hit rate 0.05% among 340,000; Potency, µM (series often up to 46.1 µM), inactives show top-dose activity change, negative = inhibition, actives largely listed as inhibitors; ABC-DLBCL IkBa-CBG/CBR reporter, luminescence ratio, 4 h; active means well fitted inhibition curve with a large enough effect in the signal ratio, with a control signal flat, not every such curve was filed as active; inconclusive means small, poorly fitted or top-dose-only effect, or effect the other way, or a change in a side signal; the % refers to the signal ratio;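 further: potency means the concentration at half of the fitted maximal effect; plate controls were basal doxycycline-induced cells for no effect and cells given 10 µM MG132 for full effect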
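TMD8 human ABC-DLBCL cells with doxycycline-inducible IκBα–green luciferase fusion and unfused red luciferase, in 0.5% FBS medium; compounds up to 46 uM, 4 h at 37C. Green/red luminescence ratio, filter-overlap corrected, fitted to concentration-response curves.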
SW480 rerep: inducers of DNA re-replication in SW480 colon cancer cells; SW480 DNA re-replication, Hoechst DNA content imaging, 48 h; Potency, µM (series often up to 46.1 µM), for inactives: at the top dose re-replication activation, usual class: activators; hit rate 1.8% among 340,000; AID 624297; further: potency means the concentration at half of the fitted maximal effect; % of control where 0% means no effect; nearly all actives have a fitted effect of over 55% in size
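Readout is total intensity of Hoechst-stained nuclei, excited at 405 nm and collected at 500-530 nm. Compound treatment lasted 48 hr at 37 C in 5% CO2 before staining.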
Starred values were filed as active, the others as inactive; ? = inconclusive; · = not tested or not shown; [ ] = remark or other dose. Unless noted, the call rests on the fitted dose curve; in most records, active means well fitted curve in the direction sought with a large enough effect; inconclusive means small, poorly fitted or top-dose-only effect, or another doubt; inactive means no such curve, though single readings can be large; an effect the other way counts as inactive or inconclusive.

SMILES	DT40 TDP1 CPT	MCF10A rereplic	IL1B secr inh	DT40 TDP1 no CPT	Chronic BCR inh	SW480 rerep
Cc1ccc(-n2nc(C(=O)N3CCN(c4cc(Cl)ccc4C)CC3)c3c4ccccc4n(C)c3c2=O)cc1	-6%	·	·	-1%	·	·
COc1cccc(Nc2nc(-c3ccccc3O)nc3ccccc23)c1	?	?	4	?	12%	-8%
Cc1ccc(N2C(=O)NC(C(F)(F)F)(C(F)(F)F)C3=C2CC(C)(C)CC3=O)cc1	-15%	0%	13	?	0%	-5%
O=C(NCc1cccnc1)C(=O)NCC1OCCCN1S(=O)(=O)c1cc(F)ccc1F (stereo not drawn)	-4%	·	14	2%	·	·
COc1ccc(CCNC(=S)Nc2ccc(C(C)C)cc2)cc1	?	?	-16	18µM*	2%	5%
C=CCNC(=O)C(C#N)c1nc2ccccc2nc1N1CCN(Cc2ccccc2)CC1 (stereo not drawn)	4%	10%	9	-8%	29%	3%[9.22 µM]
O=C(CSc1nnc(SCc2ccccc2)s1)N/N=C/C=C/c1ccccc1[N+](=O)[O-]	?	3%	-2	16µM*	-5%	-4%
COc1ccc(CCNC(=O)CCCN2C(=O)C(c3ccccc3)Oc3cccnc32)cc1OC (stereo not drawn)	?	-13%	-10	-29%	5%	-7%
COc1ccc(N2CCN(c3oc(Cc4cccc5ccccc45)nc3C#N)CC2)cc1	?	6%	-29	6.5µM*	10%	3%
CC(C)C[C@H](NC(=O)C1CC(=O)N(c2ccc(F)cc2)C1)C(=O)N1CCCCC1 (stereo partly drawn)	2%	4%	15	-6%	5%	1%
CCOc1ccc(C(=O)NCc2nnnn2-c2ccc(C)c(C)c2)cc1OCC	-24%	·	·	-23%	·	·
COc1cccc(NC(=O)CSc2nc3c(oc4ccccc43)c(=O)n2Cc2ccco2)c1	9.2µM*	·	·	9.2µM*	·	·
O=S(=O)(Nc1ccc2c(c1)nc1n2CCOC1)c1ccc(Cl)cc1	?	2%	24	13µM*	-23%	10%
O=C(Nc1cccc(F)c1)C1CCCN1C(=O)OCc1ccccc1 (stereo not drawn)	-12%	2%	15	-3%	-2%	-5%
O=C(N/N=C\C=C\c1ccc([N+](=O)[O-])o1)c1cccs1	4.1µM*	8.2µM*	?	3.3µM*	?	12µM*
Cc1ccc(NC(=O)CCCn2c3ccccc3c(=O)c3cc(C)ccc32)c(Br)c1	?	·	·	15µM*	·	·
CC1C(=O)N(Cc2cn(CCC3OCCCO3)nn2)CCS(=O)(=O)N1Cc1ccc(-c2ccc(F)cc2)cc1 (stereo not drawn)	12µM*	·	-12	18µM*	·	·
Cc1ccc(OCc2nnc(SCC(=O)c3ccccc3)n2-c2ccccc2)cc1	?	?	-56*	?	-3%	30%
CCOc1ccc(/C=C2\SC(=S)N(CCC(=O)O)C2=O)cc1	-2%	2%	-24	3%	?	-15%
COc1ccc2nc3cccc(OC)c3nc2c1	?	1.3µM*	0	?	?	?
CCCCN1C(=O)C(O)(c2c(C)[nH]c3ccccc23)c2cc(Br)ccc21 (stereo not drawn)	5.8µM*	·	·	4.1µM*	·	·
Cc1ccc(NS(=O)(=O)c2c(C)[nH]c(C)c2C(=O)N2CCCCC2)c(Br)c1	?	4%	-16	?	0%	0%
CC(C)N1CCC1(C)C(=O)Nc1cc(-c2ccccc2)nn1C (stereo not drawn)	-16%	·	16	-7%	·	·
C/C(CC(=O)Nc1cc(C)ccn1)=N\NC(=O)c1cccc(C)c1O	-4%	?	70	?	?	12µM*
